Source: PubChem BioAssay
The source made the active and inactive calls. Unless noted, the rule behind the calls is not given here.

Columns and labels:
[1] = compounds binding Alexa647 anti-His antibody – biochemical, small-molecule microarray, 635 nm fluorescence, artefact control for SMM control protein annotation, primary screen (AID 1128); details: higher = more signal;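 note: score merges feature fluorescence with signal-to-noise for each printed compound spot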
[2] = test system: Human papillomavirus type 1a E7 protein (residues 1-88); assay: HPV1a E7 small-molecule binders, primary screen, biochemical, small-molecule microarray, residues 1-88, 635 nm (AID 1129); details: small-molecule microarray binding, fluorescence 635 nm; higher = more signal
[3] = molecular target: Focal adhesion kinase 1 (Homo sapiens) (UniProt Q05397); assay: PTK2 protein binding on printed compound slides – biochemical, small-molecule microarray, 635/667 nm fluorescence, BSA, DTT, primary screen (AID 1130); details: 635 nm fluorescence, higher = more signal;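 note: composite of spot emission at 667 nm and signal to noise over triplicate slides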
Sequence of Focal adhesion kinase 1 (Homo sapiens) (Q05397 whole entry, looked up): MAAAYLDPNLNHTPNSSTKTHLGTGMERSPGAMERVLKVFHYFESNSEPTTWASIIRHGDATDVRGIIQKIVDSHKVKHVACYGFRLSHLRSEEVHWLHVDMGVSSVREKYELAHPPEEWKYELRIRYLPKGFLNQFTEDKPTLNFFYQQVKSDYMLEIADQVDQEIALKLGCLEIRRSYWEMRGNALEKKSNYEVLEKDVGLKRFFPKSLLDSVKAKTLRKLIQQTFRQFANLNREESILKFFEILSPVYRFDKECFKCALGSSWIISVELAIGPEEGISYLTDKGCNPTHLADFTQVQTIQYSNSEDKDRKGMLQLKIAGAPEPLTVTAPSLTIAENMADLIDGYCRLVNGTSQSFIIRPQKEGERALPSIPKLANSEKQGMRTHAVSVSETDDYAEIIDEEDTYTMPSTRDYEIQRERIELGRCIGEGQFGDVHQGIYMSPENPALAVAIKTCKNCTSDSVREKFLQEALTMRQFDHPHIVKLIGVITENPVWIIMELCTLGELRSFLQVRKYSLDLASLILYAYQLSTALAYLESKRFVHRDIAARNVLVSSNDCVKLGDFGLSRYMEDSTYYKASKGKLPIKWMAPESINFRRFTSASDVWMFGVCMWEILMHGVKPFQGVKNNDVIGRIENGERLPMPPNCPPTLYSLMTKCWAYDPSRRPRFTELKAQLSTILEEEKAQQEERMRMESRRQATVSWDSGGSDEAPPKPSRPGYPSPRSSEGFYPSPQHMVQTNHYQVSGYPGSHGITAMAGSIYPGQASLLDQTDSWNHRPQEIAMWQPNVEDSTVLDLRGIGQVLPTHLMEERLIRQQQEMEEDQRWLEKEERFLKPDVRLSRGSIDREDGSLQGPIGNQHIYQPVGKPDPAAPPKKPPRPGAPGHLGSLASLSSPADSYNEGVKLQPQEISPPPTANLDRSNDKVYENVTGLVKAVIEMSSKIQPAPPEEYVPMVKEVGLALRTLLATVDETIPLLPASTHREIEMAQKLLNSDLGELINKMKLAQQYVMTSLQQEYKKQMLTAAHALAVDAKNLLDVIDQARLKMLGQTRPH

[4] = test system: Fibrinogen (Alexa647-labelled); assay: Alexa647-fibrinogen binding to printed small molecules – biochemical, small-molecule microarray, 635/667 nm fluorescence, artefact control for SMM control-protein annotation, profiling panel (AID 1131); details: fibrinogen-A647 binding fluorescence, higher = more signal;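 note: z-score merges 667 nm fluorescence with per-spot signal-to-noise over triplicate slides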
[5] = molecular target: Follistatin (Homo sapiens) (UniProt P19883); assay: FST protein binding to printed compounds – biochemical, small-molecule microarray, 635/667 nm fluorescence, primary screen (AID 1132); details: 635 nm fluorescence, higher = more signal
Sequence of Follistatin (Homo sapiens) (P19883 whole entry, looked up): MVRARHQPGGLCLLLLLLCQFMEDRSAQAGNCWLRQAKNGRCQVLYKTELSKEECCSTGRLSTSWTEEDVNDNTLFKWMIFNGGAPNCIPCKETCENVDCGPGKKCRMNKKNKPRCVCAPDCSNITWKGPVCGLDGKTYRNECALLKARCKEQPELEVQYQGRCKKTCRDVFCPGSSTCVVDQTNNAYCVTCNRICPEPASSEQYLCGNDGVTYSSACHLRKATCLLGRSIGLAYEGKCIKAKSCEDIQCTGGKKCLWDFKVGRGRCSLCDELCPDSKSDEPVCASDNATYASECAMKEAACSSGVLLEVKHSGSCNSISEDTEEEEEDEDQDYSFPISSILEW

[6] = molecular target: Fibroblast growth factor 2 (Homo sapiens) (UniProt P09038); assay: basic fibroblast growth factor binding to printed compounds – biochemical, small-molecule microarray, 635/667 nm fluorescence, primary screen (AID 1133); details: FGF2, fluorescence 635/667, higher = more signal
Sequence of Fibroblast growth factor 2 (Homo sapiens) (P09038 whole entry, looked up): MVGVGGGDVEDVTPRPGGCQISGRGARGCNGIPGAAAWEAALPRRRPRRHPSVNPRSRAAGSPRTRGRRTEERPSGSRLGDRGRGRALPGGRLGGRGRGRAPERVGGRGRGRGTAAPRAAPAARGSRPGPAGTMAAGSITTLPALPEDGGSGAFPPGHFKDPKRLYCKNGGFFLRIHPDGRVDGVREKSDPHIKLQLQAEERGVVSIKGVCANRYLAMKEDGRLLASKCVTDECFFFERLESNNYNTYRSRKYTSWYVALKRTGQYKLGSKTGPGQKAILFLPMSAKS

[7] = JC-1 mitochondrial potential readout, lung cancer cells – cell-based, A549, JC-1 fluorescence, basal, 24 h, 100 nL, profiling panel (AID 1138); details: higher = more signal;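 note: A549 lung adenocarcinoma cells under basal conditions with no added stimulus; test concentration not given here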
Lefty1 = Lefty1 protein binding to printed compounds – biochemical, small-molecule microarray, 635/667 nm fluorescence, primary screen (AID 1139); details: fluorescence 635/667, higher = more signal
[8] = test system: wheat germ agglutinin (Triticum aestivum), Alexa647-labelled; assay: Alexa647-WGA lectin binding to printed small molecules – biochemical, small-molecule microarray, 635/667 nm fluorescence, artefact control for SMM control-protein annotation, profiling panel (AID 1140); details: WGA-A647 binding, 635 nm fluorescence, higher = more signal;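 note: score merges 667 nm feature emission with signal to noise over triplicate slides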
[9] = molecular target: Luciferin 4-monooxygenase (Photinus pyralis) (UniProt P08659); assay: inhibition of purified Photinus pyralis luciferase – biochemical, luminescence, purified enzyme, 2006 set, primary screen (AID 1141); details: purified firefly luciferase, SteadyGlo luminescence, 30 min; higher = more signal, called active from +8 up or from −8 down;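 note: cell-free assay with purified firefly luciferase at 100 ng per well in PBS; test concentration not given here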
Sequence of Luciferin 4-monooxygenase (Photinus pyralis) (P08659 whole entry, looked up): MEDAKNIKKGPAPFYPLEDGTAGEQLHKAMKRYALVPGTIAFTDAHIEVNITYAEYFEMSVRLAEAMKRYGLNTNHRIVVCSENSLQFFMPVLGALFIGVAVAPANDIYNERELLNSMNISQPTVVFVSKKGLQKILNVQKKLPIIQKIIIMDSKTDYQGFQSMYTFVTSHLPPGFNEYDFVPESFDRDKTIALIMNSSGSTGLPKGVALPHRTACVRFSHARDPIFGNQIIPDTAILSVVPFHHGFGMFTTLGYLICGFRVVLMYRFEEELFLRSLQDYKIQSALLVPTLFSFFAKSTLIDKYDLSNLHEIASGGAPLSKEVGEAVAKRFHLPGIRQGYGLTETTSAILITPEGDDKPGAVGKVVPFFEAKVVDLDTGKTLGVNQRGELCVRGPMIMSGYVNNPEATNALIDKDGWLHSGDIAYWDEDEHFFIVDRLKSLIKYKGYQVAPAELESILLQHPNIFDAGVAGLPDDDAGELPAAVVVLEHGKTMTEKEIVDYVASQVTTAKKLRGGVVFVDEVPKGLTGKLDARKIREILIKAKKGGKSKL

[10] = test system: Wnt5a (protein binding on small-molecule microarray); assay: small molecules binding Wnt5a protein – biophysical, small-molecule microarray, 635/667 nm fluorescence, primary screen (AID 1142); details: 635 nm fluorescence, higher = more signal;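 note: fluorescence read at 667 nm with signal to noise per printed feature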
[11] = ATP-based viability of Huh7 replicon cells – cell-based, CellTiter-Glo luminescence, basal, 48 h, cytotoxicity control for HCV replication inhibitor project, primary screen (AID 1143); details: higher = more signal, called active from +8 up or from −8 down;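 note: Huh7 hepatoma cells carrying a hepatitis C replication reporter with no stimulus; test concentration not given here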
[12] = Pseudomonas biofilm growth suppression – PAO1 strain, BacTiter-Glo luminescence, LB-PBS, primary screen (AID 1144); details: P. aeruginosa PAO1 biofilm, 12 h, higher = more signal
[13] = basal CRE-LacZ reporter activity in PC12 – cell-based, unstimulated, primary screen (AID 1145); details: no forskolin, luminescence, 4.5 h, higher = more signal, called active from +8 up or from −8 down
[14] = forskolin-driven CRE-LacZ activity in PC12 – cell-based, CRE-LacZ reporter, forskolin-stimulated, primary screen (AID 1146); details: luminescence, 4.5 h, higher = more signal, called active from +8 up or from −8 down;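 note: PC12 cells with 6xCRE LacZ reporter stimulated by forskolin 10 µM; beta-galactosidase reporter signal reflecting CREB driven transcription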
[15] = molecular target: Streptavidin (Streptomyces avidinii) (UniProt P22629); assay: compounds binding control protein streptavidin – biophysical, small-molecule microarray, 635/667 nm fluorescence, artefact control for SMM compound annotation, primary screen (AID 1147); details: higher = more signal;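 note: signal reflects streptavidin binding to arrayed compounds as a control protein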
Sequence of Streptavidin (Streptomyces avidinii) (P22629 whole entry, looked up): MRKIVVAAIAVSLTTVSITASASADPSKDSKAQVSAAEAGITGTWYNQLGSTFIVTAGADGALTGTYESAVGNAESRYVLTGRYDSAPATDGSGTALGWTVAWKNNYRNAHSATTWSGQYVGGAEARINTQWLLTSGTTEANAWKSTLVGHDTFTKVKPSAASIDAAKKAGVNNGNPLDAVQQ

[16] = probe aInhba binding on compound microarray – biochemical, small-molecule microarray, 635/667 nm fluorescence, primary screen (AID 1148); details: higher = more signal;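 note: score merges 667nm spot fluorescence with signal-to-noise for antibody binding to printed compounds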
Torsin-1A (Homo sapiens) [17] = molecular target: Torsin-1A (Homo sapiens) (UniProt O14656); assay: TOR1A wild-type binding on microarray – cell lysate, small-molecule microarray, lysate, 635/667 nm, primary screen (AID 1149); details: COS7 hTOR1A-WT lysate, 635 nm fluorescence, higher = more signal
Sequence of Torsin-1A (Homo sapiens) (O14656 whole entry, looked up): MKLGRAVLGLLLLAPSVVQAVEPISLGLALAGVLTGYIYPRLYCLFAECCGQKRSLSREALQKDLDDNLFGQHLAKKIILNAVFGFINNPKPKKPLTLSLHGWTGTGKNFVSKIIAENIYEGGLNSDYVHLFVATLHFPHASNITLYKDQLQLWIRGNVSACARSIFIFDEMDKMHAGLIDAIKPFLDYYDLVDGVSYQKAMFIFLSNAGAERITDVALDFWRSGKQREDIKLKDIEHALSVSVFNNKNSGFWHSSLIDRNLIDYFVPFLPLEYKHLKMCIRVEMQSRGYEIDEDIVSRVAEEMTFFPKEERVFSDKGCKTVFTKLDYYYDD

Torsin-1A (Homo sapiens) [18] = molecular target: Torsin-1A (Homo sapiens) (UniProt O14656); assay: torsin A mutant lysate binding on microarrays – cell lysate, small-molecule microarray, COS7 lysate, 635/667 nm fluorescence, primary screen (AID 1150); details: COS7 hTOR1A mutant lysate, 635 nm fluorescence, higher = more signal;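 note: score pools 667 nm emission and signal to noise measuring lysate protein binding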
[19] = test system: Sonic hedgehog protein (Shh); assay: Sonic hedgehog microarray binding compounds – biochemical, small-molecule microarray, 635/667 nm fluorescence, primary screen (AID 1151); details: 635 nm fluorescence, higher = more signal;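 note: Shh protein binding to compounds spotted on small-molecule microarray slides; score combines spot fluorescence intensity with signal-to-noise across triplicate slides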

Structure (SMILES)	composite z-score [1]	composite z-score [2]	composite z-score [3]	composite z-score [4]	composite z-score [5]	composite z-score [6]	z-score [7]	composite z-score (Lefty1)	composite z-score [8]	z-score [9]	composite z-score [10]	z-score [11]	z-score [12]	z-score [13]	z-score [14]	composite z-score [15]	composite z-score [16]	composite z-score (Torsin-1A (Homo sapiens) [17])	composite z-score (Torsin-1A (Homo sapiens) [18])	composite z-score [19]
NCCCCCCNC(=O)[C@H]1C[C@H]2C(=O)NCC(=O)N2[C@H]1c1cccc(OCCO)c1	0.869	0.858	0.215	0.794	1.24	1.55	1.85	1.04	1.08	-1.7 (inactive)	0.363	0.0443 (inactive)	0.0567 (inactive)	-0.675 (inactive)	-0.405 (inactive)	0.485	-0.128	1.16	0.872	1.61
COC(=O)[C@@]1(Cc2ccc(OC)cc2)[C@H]2c3cc(C(=O)N(C)C)n(Cc4c(OC)[nH]cc(C)c4=O)c3C[C@H]2CN1C(=O)c1ccccc1	-0.13	0.66	0.66	0.324	0.326	-0.123	0.539	-0.144	0.59	0.151 (inactive)	-0.0522	-0.857 (inactive)	0.0281 (inactive)	-0.185 (inactive)	0.69 (inactive)	-0.0748	0.0882	0.0857	1.16	-1.1
C=CC[C@@]1(C(=O)N2CCOCC2)N=C(c2ccc(OCCCO)cc2)O[C@@H]1c1ccccc1N=[N+]=[N-]	1.58	1.24	0.304	0.752	1.33	1.05	0.0318	0.135	1.13	-11.4 (active)	0.331	-4.09 (inactive)	-0.726 (inactive)	-0.333 (inactive)	-1.34 (inactive)	1.73	0.2	0.41	0.386	0.0055
CC(C)=CCCC(C)=CC(O)C1C=CC2C(=O)N(c3ccccc3)C(=O)C2N1Nc1ccccc1 (stereo not given)	1.79	1.18	0.63	1.01	1.14	0.227	-0.773	0.16	1.3	0.0145 (inactive)	0.744	0.311 (inactive)	-0.786 (inactive)	0.819 (inactive)	1.7 (inactive)	2.04	0.596	0.0777	0.253	0.0068
COC(=O)C(CC#Cc1ccc2c(c1)[C@]1(C(=O)N2)[C@H](C(=O)NC[C@H](O)c2ccccc2)[C@H]2C(=O)O[C@H](c3ccccc3)[C@H](c3ccccc3)N2[C@@H]1c1ccc(OCCO)cc1)C(=O)OC	1.5	1.21	0.538	0.957	1.25	0.937	-1.32	1.69	1.21	-1.83 (inactive)	1.08	-1.02 (inactive)	-0.419 (inactive)	0.0653 (inactive)	-0.291 (inactive)	2.55	0.859	1.69	1.09	1.6
CCCNC(=O)[C@@H]1c2ccccc2C(=O)N(Cc2ccccc2)[C@H]1c1ccc(CO)cc1	1.88	-0.081	-0.255	0.213	0.122	-0.193	-0.109	-0.82	0.935	-0.322 (inactive)	-0.0869	-1.98 (inactive)	-0.112 (inactive)	-0.179 (inactive)	0.0988 (inactive)	0.624	-0.0405	-0.468	-0.221	-0.461
CCOC(=O)C[C@H]1[C@H](OC(=O)c2ccc(-c3ccccc3)cc2)[C@@H](NC(=O)c2ccc3ccccc3c2)c2cc(OCCCO)ccc2N1C(=O)Cc1ccc(OC)cc1	-0.034	0.401	0.463	0.536	-0.187	-0.0546	-0.0901	-0.154	-0.006	1.13 (inactive)	0.266	0.359 (inactive)	-0.599 (inactive)	-1.01 (inactive)	0.809 (inactive)	-0.0829	-0.0954	0.0044	-0.497	-0.0004
CN(C)CCCCCCNC(=O)[C@H]1C[C@H]2C(=O)N[C@@H](CCCCN)C(=O)N2[C@H]1c1ccc(O)cc1	3.12	1.31	-0.108	0.953	1.44	1.61	0.868	1.75	1.36	-0.62 (inactive)	1.79	0.253 (inactive)	-0.26 (inactive)	0.0124 (inactive)	0.737 (inactive)	2.68	1.39	3.35	3.24	2.05
O=C1C=CC(=O)[C@@H]2CC(COc3ccccc3)=C3[C@@H](CCc4ccccc4)OB(O)C[C@@H]3[C@H]12	0.346	0.273	-0.0461	-0.0249	1.08	0.45	-1.59	0.411	-0.158	-3.18 (inactive)	0.135	-2.77 (inactive)	0.452 (inactive)	4.76 (inactive)	4.47 (inactive)	-0.132	-0.231	-0.386	-0.0222	1.3
C=CC[C@@]1(C(=O)O)N=C(c2ccc(OCCCO)cc2)O[C@@H]1c1ccccc1N=[N+]=[N-]	1.06	0.811	0.235	0.987	1.1	-0.168	0.117	-0.504	1.36	-12.9 (active)	0.0886	-1.41 (inactive)	0.651 (inactive)	0.367 (inactive)	-0.432 (inactive)	1.11	0.0697	-0.115	0.251	-0.203
